# Reference: PubChem BioAssay (EPA / NIEHS)
# Records with an inconclusive call do not appear. The source made the active and inactive calls. Rule for the calls, unless noted: active = hit-call score of the fitted dose curve at least 0.9, where 1 is the maximum; inconclusive = response in the unintended direction; inactive = score below 0.9.
# Legend:
# [1] = test system: guinea pig Dopamine Transporter (DAT), gene 100714898; assay: NVS_TR_gDAT: NovaScreen (NVS) Transporter Assay for guinea pig Dopamine Transporter (DAT) (AID 2283369);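 note: active compounds lower bound radioligand signal relative to DMSO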
# Procedure, shortened: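 Primary pass: duplicate wells at 25 uM, threshold e.g. 30% inhibition. Follow-up: singleton concentration-response, highest 50 uM. Radioligand binding on guinea pig striatal membranes, 2 h, filtration scintillation detection.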
# [2] = CCTE_Shafer_MEA_dev_network_spike_peak: CCTE's Neural Network Formation Assay for Mean Number of Electrodes in Network Spike, Shafer Lab (AID 2284049; active = hit-call score of the fitted dose curve at least 0.9, where 1 is the maximum; inactive = score below 0.9)
# Procedure, shortened: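 Rat cortical primary culture, 1.5 x 10^5 cells/well, 48-well MEA (16 electrodes/well). Dosing day 0 through DIV 12, full media/compound exchange DIV 5, 9. AxIS adaptive spike detection; AUC over days 5/7/9/12; loss-of-signal vs DMSO.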
# [3] = CCTE_Shafer_MEA_dev_spike_duration_mean: CCTE's Neural Network Formation Assay for Mean Spike Duration, Shafer Lab (AID 2284051; active = hit-call score of the fitted dose curve at least 0.9, where 1 is the maximum; inactive = score below 0.9;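 note: mean network spike duration pooled as area under curve over DIV 5 to 12 recordings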)
# Procedure, shortened: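 Spontaneous activity was recorded on days 5, 7, 9 and 12 from rat cortical cultures grown on microelectrode arrays and dosed continuously from day 0, with media and compound renewed after the DIV 5 and 9 recordings. Network-spike duration was collapsed by area under the curve.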
# [4] = CCTE_Shafer_MEA_dev_network_spike_duration_std: CCTE's Neural Network Formation Assay for Standard Deviation of Network Spike Duration, Shafer Lab (AID 2284052; active = hit-call score of the fitted dose curve at least 0.9, where 1 is the maximum; inactive = score below 0.9;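 note: hits are decreases in network spike duration SD versus DMSO vehicle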)
# Procedure, shortened: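 Network spike duration variability was collapsed across recordings on days 5, 7, 9 and 12 by trapezoidal area-under-curve and fitted downward against DMSO. Cultures were rat cortical neurons on PEI-coated MEA plates, dosed continuously from plating, refed with compound DIV 5/9.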
# [5] = CCTE_Shafer_MEA_dev_per_network_spike_spike_number_mean: CCTE's Neural Network Formation Assay for Mean Number of Spikes in a Network Spike, Shafer Lab (AID 2284053; active = hit-call score of the fitted dose curve at least 0.9, where 1 is the maximum; inactive = score below 0.9)
# Procedure, shortened: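 Mean spike count within each network spike, taken in a 0.05 s window at its peak, was recorded on days 5, 7, 9 and 12 and integrated as trapezoidal area under the curve. Rat cortical cultures on MEA plates received continuous compound from day 0, refreshed at medium changes on DIV 5 and 9.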
# [6] = CCTE_Shafer_MEA_dev_LDH: CCTE's Lactate Dehydrogenase Assay for Cytotoxicity in the Neural Network Formation Assay, Shafer Lab (AID 2284068);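 note: exposure for twelve days from plating with re-dosing on DIV 5 and 9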
# Procedure, shortened: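 Primary rat cortical neurons were cultured on PEI-coated MEA plates and exposed from plating through day 12, with compound renewed at medium changes on DIV 5 and 9. LDH activity was read spectrophotometrically; loss of signal versus DMSO indicates reduced viability.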
# [7] = CCTE_Shafer_MEA_dev_mutual_information_norm: CCTE's Neural Network Formation Assay for Mutual Information Normalization, Shafer Lab (AID 2284091; active = hit-call score of the fitted dose curve at least 0.9, where 1 is the maximum; inactive = score below 0.9)
# Procedure, shortened: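 Shared information across electrodes, tracked on days 5, 7, 9 and 12 of network development and collapsed as trapezoidal area under the curve. Rat cortical cultures were treated continuously from plating, with treatment renewed at feeds on DIV 5 and 9; DMSO baseline, negative-direction fit.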
# [8] = CCTE_Shafer_MEA_dev_correlation_coefficient_mean: CCTE's Neural Network Formation Assay for Mean Correlation Coefficient, Shafer Lab (AID 2284093; active = hit-call score of the fitted dose curve at least 0.9, where 1 is the maximum; inactive = score below 0.9)
# Procedure, shortened: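 Primary rat cortical neurons on PEI-coated 48-well MEA plates (16 electrodes/well) were exposed from plating day 0 through DIV12, with compound renewed at DIV5 and 9. Pairwise spike correlations were averaged per well; trapezoidal AUC across DIV5, 7, 9, 12.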
# [9] = TAMU_PeakParms_SingleDonor1434_Chronotropy: Texas A&M University (TAMU) 1.5-hr Human Induced Pluripotent Stem Cell (iPSC)-derived Cardiomyocytes Calcium (Ca+2) Flux Assay for Cardiotoxicity: Chronotropy (changes in peak frequency) (AID 2284217; active = hit-call score of the fitted dose curve at least 0.9, where 1 is the maximum; inactive = score below 0.9); conditions: actives raise or lower the signal
# Procedure, shortened: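 Beat rate, as mean Ca2+-flux peak frequency, was read from donor 1434 iPSC cardiomyocytes 90 min after exposure to 0.2–100 uM test chemical (0.5% DMSO). Wells that stopped beating were excluded; EC05 from bidirectional DMSO-referenced fitting.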
# [10] = target: Estrogen receptor (Homo sapiens) (UniProt P03372); assay: OT_ER_ERaERa_1440: Odyssey Thera (OT) 24-hour HEK293T Protein-Complementation Assay for Estrogen Receptor-alpha/-alpha Homodimer (AID 2283349);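 note: hits raise fluorescence above DMSO for agonists and antagonists alike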
# Sequence of Estrogen receptor (Homo sapiens) (P03372 whole entry, looked up, the tested form may be a part): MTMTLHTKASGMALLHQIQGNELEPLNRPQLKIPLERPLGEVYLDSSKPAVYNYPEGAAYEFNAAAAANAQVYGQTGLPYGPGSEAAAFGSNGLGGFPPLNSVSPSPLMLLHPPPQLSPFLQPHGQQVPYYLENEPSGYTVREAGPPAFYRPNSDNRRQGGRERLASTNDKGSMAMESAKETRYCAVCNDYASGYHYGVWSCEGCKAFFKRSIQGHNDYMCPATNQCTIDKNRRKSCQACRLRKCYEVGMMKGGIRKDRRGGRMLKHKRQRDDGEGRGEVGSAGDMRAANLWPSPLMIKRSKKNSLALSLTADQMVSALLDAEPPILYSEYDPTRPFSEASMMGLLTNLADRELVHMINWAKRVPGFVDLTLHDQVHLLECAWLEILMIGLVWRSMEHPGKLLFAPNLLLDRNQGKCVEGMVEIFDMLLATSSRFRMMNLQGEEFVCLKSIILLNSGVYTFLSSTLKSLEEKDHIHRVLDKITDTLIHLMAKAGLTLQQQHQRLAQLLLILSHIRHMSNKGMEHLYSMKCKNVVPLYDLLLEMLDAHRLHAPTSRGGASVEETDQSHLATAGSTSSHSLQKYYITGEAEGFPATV
# Procedure, shortened: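 HEK293T, stable ERα LBD (aa 310-547) homodimer PCA; 24 h compound exposure; mean fluorescence intensity (nuclear for agonists, nuclear plus cytoplasmic for antagonists) vs vehicle; positive fitting direction, DMSO baseline.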
# [11] = target: Estrogen receptor (Homo sapiens) (UniProt P03372); assay: OT_ER_ERaERa_0480: Odyssey Thera (OT) 8-hour HEK293T Protein-Complementation Assay for Estrogen Receptor-alpha/-alpha Homodimer (AID 2283351);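 note: rise in fluorescence from reassembled reporter fragments on ERα LBD homodimer in nucleus or whole cell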
# Procedure, shortened: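 HEK293T cells stably expressing a PCA pair of ER alpha LBD (residues 310-547) were dosed for 8 hours. The gain in fluorescence intensity, nuclear for agonists and whole-cell for antagonists, was measured by laser scanning cytometry against DMSO vehicle.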
# [12] = target: Estrogen receptor (Homo sapiens) + Estrogen receptor beta (Homo sapiens) (UniProt P03372+Q92731); assay: OT_ER_ERaERb_1440: Odyssey Thera (OT) 24-hour HEK293T Protein-Complementation Assay for Estrogen Receptor-alpha/-beta Homodimer (AID 2283356);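 note: heteromer of ER alpha and ER beta binding domains; hits raise reporter fluorescence and both agonists and antagonists give an increase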
# Sequence of Estrogen receptor (Homo sapiens) + Estrogen receptor beta (Homo sapiens) (P03372 whole entry, looked up, the tested form may be a part): as above
# Sequence of Estrogen receptor (Homo sapiens) + Estrogen receptor beta (Homo sapiens) (Q92731 whole entry, looked up, the tested form may be a part): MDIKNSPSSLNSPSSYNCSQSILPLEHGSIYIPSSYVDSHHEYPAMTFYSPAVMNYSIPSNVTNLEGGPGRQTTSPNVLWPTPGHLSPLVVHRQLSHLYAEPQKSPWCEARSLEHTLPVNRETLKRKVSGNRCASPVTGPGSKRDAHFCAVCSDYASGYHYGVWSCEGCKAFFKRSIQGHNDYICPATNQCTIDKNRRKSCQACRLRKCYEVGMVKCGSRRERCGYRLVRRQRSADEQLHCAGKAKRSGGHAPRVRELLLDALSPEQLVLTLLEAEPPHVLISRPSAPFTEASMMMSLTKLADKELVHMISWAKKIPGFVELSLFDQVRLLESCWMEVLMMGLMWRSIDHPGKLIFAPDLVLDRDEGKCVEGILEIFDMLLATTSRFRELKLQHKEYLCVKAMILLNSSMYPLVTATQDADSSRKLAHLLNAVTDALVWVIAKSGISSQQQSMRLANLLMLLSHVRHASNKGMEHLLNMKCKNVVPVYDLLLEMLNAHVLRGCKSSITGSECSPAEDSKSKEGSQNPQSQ
# Procedure, shortened: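 24 h exposure; HEK293T PCA cells with ERα/ERβ LBD fragments; signal rise in nuclear or whole-cell fluorescence over vehicle.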
# [13] = target: Estrogen receptor (Homo sapiens) (UniProt P03372); assay: OT_ERa_GFPERaERE_0480: Odyssey Thera (OT) 8-hour HeLa Transcription Induction Assay for Estrogen Receptor (AID 2283381; active = hit-call score of the fitted dose curve at least 0.9, where 1 is the maximum; inactive = score below 0.9)
# Procedure, shortened: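 Fluorescence microscopy with high-content image analysis measures ERE-driven GFP induction in HeLa cells at 8 h post-dose. Increases fitted against DMSO baseline.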
# [14] = target: Estrogen receptor (Homo sapiens) (UniProt P03372); assay: OT_ERa_GFPERaERE_0120: Odyssey Thera (OT) 2-hour HeLa Transcription Induction Assay for Estrogen Receptor (AID 2283382)
# Procedure, shortened: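 Fluorescence-microscopy images of the GFP-ERα/ERE reporter, scored by high-content image algorithms, give the readout. HeLa exposure lasted 2 h, and only signal increase over DMSO was fitted.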
# [15] = target: human Peroxisome Proliferator-activated Receptor alpha (PPARa), PPARA (gene 5465) (UniProt Q07869); assay: NVS_NR_hPPARa: NovaScreen (NVS) Nuclear Receptor Binding Assay for human Peroxisome Proliferator-activated Receptor alpha (PPARa) (AID 2283359);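 note: activity means loss of TR-FRET signal versus DMSO baseline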
# Sequence of human Peroxisome Proliferator-activated Receptor alpha (PPARa), PPARA (gene 5465) (Q07869 whole entry, looked up): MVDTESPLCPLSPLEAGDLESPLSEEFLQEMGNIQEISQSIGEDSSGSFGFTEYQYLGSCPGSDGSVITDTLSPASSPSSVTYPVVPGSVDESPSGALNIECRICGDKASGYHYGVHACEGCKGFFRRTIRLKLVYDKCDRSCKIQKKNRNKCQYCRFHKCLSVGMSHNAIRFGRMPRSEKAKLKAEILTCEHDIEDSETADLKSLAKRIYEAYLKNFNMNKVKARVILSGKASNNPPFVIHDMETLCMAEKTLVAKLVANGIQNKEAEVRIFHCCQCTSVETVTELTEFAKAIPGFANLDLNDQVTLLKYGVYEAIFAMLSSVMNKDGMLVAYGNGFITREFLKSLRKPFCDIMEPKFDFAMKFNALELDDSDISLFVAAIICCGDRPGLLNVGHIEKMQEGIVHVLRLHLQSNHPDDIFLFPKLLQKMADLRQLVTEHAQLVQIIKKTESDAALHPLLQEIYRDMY
# Procedure, shortened: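 Loss of TR-FRET binding signal relative to DMSO was measured 1 h after chemical addition to extracted receptor protein. Chemicals were first tested in duplicate at 25 uM, and actives were followed up in concentration series.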
# [16] = STM_H9_OrnCyssISnorm_ratio: Stemina devTOX quickPredict H9 human embryonic stem cell (hESC)-based Assay for Ornithine (ORN):Cystine (CYSS) Ratio (AID 2283714)
# Procedure, shortened: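 Ratio of internal-standard-normalized ornithine to cystine, measured by UPLC-HRMS in spent media from the last 24 h. H9 cells kept pluripotent, dosed 72 h with daily media and compound renewal; DMSO 0.1% serves as baseline.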
smiles,measurement,setting,value
CC(C)CCCCCCCOP(=O)(Oc1ccccc1)Oc1ccccc1,AC50,[1],12.2 µM (active)
same,outcome,[2],inactive
same,outcome,[3],inactive
same,outcome,[4],inactive
same,outcome,[5],inactive
same,outcome,[6],inactive
same,outcome,[7],inactive
same,outcome,[8],inactive
same,outcome,[9],inactive
CCCC=NO,outcome,[10],inactive
same,outcome,[11],inactive
same,outcome,[12],inactive
same,outcome,[13],inactive
same,outcome,[14],inactive
O=CNC(N1CCN(C(NC=O)C(Cl)(Cl)Cl)CC1)C(Cl)(Cl)Cl (centres undefined),outcome,[10],inactive
same,outcome,[11],inactive
same,outcome,[12],inactive
same,outcome,[13],inactive
same,outcome,[14],inactive
COc1cc(OC)nc(Oc2cccc(Oc3nc(OC)cc(OC)n3)c2C(=O)O)n1,outcome,[15],inactive
CNC(=N[N+](=O)[O-])NCC1CCOC1 (centres undefined),outcome,[2],inactive
same,outcome,[3],inactive
same,outcome,[4],inactive
same,outcome,[5],inactive
same,outcome,[6],inactive
same,outcome,[7],inactive
same,outcome,[8],inactive
O=P(O)(Oc1ccccc1)Oc1ccccc1,outcome,[10],inactive
same,outcome,[11],inactive
same,outcome,[12],inactive
same,outcome,[13],inactive
same,outcome,[14],inactive
CC(C)(C)C(O)C(Oc1ccc(-c2ccccc2)cc1)n1cncn1 (centres undefined),AC50,[1],18 µM (active)
O=C1C(Cl)=C(Cl)C(=O)C(Cl)=C1Cl,outcome,[16],inactive
O=C1C=CC(=O)C=C1,AC50,[9],50 µM (active)
O=S(=O)(c1ccccc1)c1ccccc1,AC50,[1],19.9 µM (active)
CCCCCCCCCCCCCCCC[N+](C)(C)C,AC50,[15],19.9 µM (active)
Nc1ccccc1,outcome,[15],inactive
[CH3][Sn]([CH3])([Cl])[Cl],outcome,[15],inactive
